# From PubChem BioAssay
# Active and inactive are the calls of the source.
# What was measured:
# [1] = test system: PRMT1 (protein arginine N-methyltransferase 1); experiment: small molecules binding arginine methyltransferase PRMT1 – biochemical, small-molecule microarray, 635 nm fluorescence, primary screen (AID 1088); settings: higher = more signal;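 note: binding of Prmt1 protein to compounds spotted on small-molecule microarray slides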
# [2] = growth effects on S. cerevisiae YJM789 – YJM789 clinical isolate, OD600, 24 h, basal, primary screen (AID 1089); settings: higher = more signal, called active from +8 up or from −8 down;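 note: growth of clinical yeast isolate S. cerevisiae YJM 789 seeded 1000 cells per well; test concentration not given here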
# [3] = S. pombe growth modifiers, basal conditions – strain 972, OD600, 24 h, no modulator, primary screen (AID 1090);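 note: basal condition with compound alone and no growth modifier present; test concentration not given here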; settings: S. pombe 972 growth, higher = more signal, called active from +8 up or from −8 down
# [4] = budding yeast growth modifiers under rapamycin – strain BY4716, OD600, 96 h, primary screen (AID 1091); note: test concentration not given here; settings: S. cerevisiae BY4716 + rapamycin, higher = more signal, called active from +8 up or from −8 down
# [5] = biological target: Torsin-1A-interacting protein 2 (Homo sapiens) (UniProt Q8NFQ8); experiment: small molecules binding lysate-expressed LULL1 – cell lysate, human LULL1 lysate, 635/667 nm fluorescence, primary screen (AID 1092); settings: small-molecule microarray, hLULL1 lysate binding, 635 nm fluorescence; higher = more signal;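 note: probe is lysate of COS7 cells overexpressing human LULL1; score merges per-feature 667 nm fluorescence with signal-to-noise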
# [6] = optical density change of DRC41 E. coli – strain DRC41, OD650, 24 h, E. coli filamentation project, primary screen (AID 1093);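 note: MC1000 strain lacking acrAB efflux and sulA so SOS filamentation is blocked; test concentration not given here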; settings: E. coli DRC41 growth, higher = more signal, called active from +8 up or from −8 down
# [7] = probe aLefty2 binding to arrayed compounds – biochemical, biotinylated probe, 635/667 nm fluorescence, primary screen (AID 1094); settings: small-molecule microarray, higher = more signal;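 note: score merges spot fluorescence near 667 nm with spot signal-to-noise ratio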
# [8] = test system: Noggin (protein binding on small-molecule microarray); experiment: small molecules binding Noggin protein – biochemical, 635/667 nm fluorescence, primary screen (AID 1095); settings: 635 nm fluorescence, higher = more signal;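 note: score merges 667 nm feature fluorescence with signal to noise over triplicate slides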
# [9] = biological target: Neurogenic locus notch homolog protein 3 (Homo sapiens) (UniProt Q9UM47); experiment: small molecules binding NOTCH3 protein – biochemical, 635/667 nm fluorescence, primary screen (AID 1096); settings: small-molecule microarray, 635 nm fluorescence, higher = more signal
# [10] = probe aEGFR binding to arrayed compounds – biochemical, biotinylated probe, 635/667 nm fluorescence, primary screen (AID 1097); settings: small-molecule microarray, higher = more signal;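 note: probe is a biotinylated anti-EGFR antibody binding compounds printed on slides; score combines fluorescence near 667 nm and signal to noise of each spot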
# [11] = test system: Plasmodium falciparum Sir2 (PF13_0152, Sir2A); experiment: Plasmodium falciparum Sir2A binding compounds – biochemical, small-molecule microarray, 635 nm fluorescence, primary screen (AID 1098); settings: fluorescence 635 nm, higher = more signal;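 note: score merges spot fluorescence intensity with its signal-to-noise ratio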
# [12] = probe aDKK1 binding to arrayed compounds – biochemical, biotinylated probe, 635/667 nm fluorescence, primary screen (AID 1099); settings: small-molecule microarray, higher = more signal;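 note: score merges 667nm spot fluorescence with signal to noise across triplicate slides; reference of the scale not given here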
# [13] = probe aCHRDL2 binding to arrayed compounds – biochemical, biotinylated probe, 635/667 nm fluorescence, primary screen (AID 1100); settings: small-molecule microarray, higher = more signal
# [14] = change in splice reporter luminescence, either direction, cell-based, HEK293, spliceosome inhibition project, primary screen (AID 1101); settings: HEK293 splicing luciferase reporter, 24 h, higher = more signal, called active from +8 up or from −8 down;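 note: HEK293 cells carrying a splicing-competent luciferase reporter gene; test concentration not given here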
# [15] = biological target: Fibroblast growth factor 10 (Homo sapiens) (UniProt O15520); experiment: compounds binding fibroblast growth factor 10 – biochemical, small-molecule microarray, 635 nm fluorescence, primary screen (AID 1102); settings: FGF10 binding, fluorescence 635 nm, higher = more signal
# [16] = test system: glycogen synthase kinase-3 (GSK3A per assay name; protocol says GSK3B); experiment: compounds binding glycogen synthase kinase-3 – biochemical, small-molecule microarray, 635 nm fluorescence, GSK3A, primary screen (AID 1103); settings: fluorescence 635 nm, higher = more signal; note: the record names both GSK3A and GSK3B
# [17] = biological target: Epidermal growth factor receptor (Homo sapiens) (UniProt P00533); experiment: compounds binding epidermal growth factor receptor – biochemical, small-molecule microarray, 635 nm fluorescence, primary screen (AID 1104); settings: EGFR binding, higher = more signal;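 note: score merges 667 nm emission intensity with spot signal to noise over triplicate slides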
# [18] = biological target: Follistatin-related protein 3 (Homo sapiens) (UniProt O95633); experiment: compounds binding follistatin-related protein 3 – biochemical, small-molecule microarray, 635 nm fluorescence, primary screen (AID 1105); settings: FSTL3 binding, higher = more signal;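 note: score merges emission near 667 nm and signal to noise per printed spot across three slides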
# [19] = biological target: Dickkopf-related protein 1 (Homo sapiens) (UniProt O94907); experiment: small molecules binding DKK1 protein – biochemical, small-molecule microarray, 635 nm fluorescence scan, primary screen (AID 1106); settings: higher = more signal;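 note: score merges emission near 667 nm with signal to noise over three replicate slides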
# [20] = test system: Inhibin beta A chain (activin A); experiment: small molecules binding activin A – biochemical, small-molecule microarray, 635 nm fluorescence scan, primary screen (AID 1107); settings: INHBA, higher = more signal;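 note: mouse activin A protein probed at 4.33 µg/mL on printed slides; score merges bound-protein fluorescence near 667 nm with spot signal-to-noise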
# Chain of Neurogenic locus notch homolog protein 3 (Homo sapiens) (Q9UM47 whole entry, looked up): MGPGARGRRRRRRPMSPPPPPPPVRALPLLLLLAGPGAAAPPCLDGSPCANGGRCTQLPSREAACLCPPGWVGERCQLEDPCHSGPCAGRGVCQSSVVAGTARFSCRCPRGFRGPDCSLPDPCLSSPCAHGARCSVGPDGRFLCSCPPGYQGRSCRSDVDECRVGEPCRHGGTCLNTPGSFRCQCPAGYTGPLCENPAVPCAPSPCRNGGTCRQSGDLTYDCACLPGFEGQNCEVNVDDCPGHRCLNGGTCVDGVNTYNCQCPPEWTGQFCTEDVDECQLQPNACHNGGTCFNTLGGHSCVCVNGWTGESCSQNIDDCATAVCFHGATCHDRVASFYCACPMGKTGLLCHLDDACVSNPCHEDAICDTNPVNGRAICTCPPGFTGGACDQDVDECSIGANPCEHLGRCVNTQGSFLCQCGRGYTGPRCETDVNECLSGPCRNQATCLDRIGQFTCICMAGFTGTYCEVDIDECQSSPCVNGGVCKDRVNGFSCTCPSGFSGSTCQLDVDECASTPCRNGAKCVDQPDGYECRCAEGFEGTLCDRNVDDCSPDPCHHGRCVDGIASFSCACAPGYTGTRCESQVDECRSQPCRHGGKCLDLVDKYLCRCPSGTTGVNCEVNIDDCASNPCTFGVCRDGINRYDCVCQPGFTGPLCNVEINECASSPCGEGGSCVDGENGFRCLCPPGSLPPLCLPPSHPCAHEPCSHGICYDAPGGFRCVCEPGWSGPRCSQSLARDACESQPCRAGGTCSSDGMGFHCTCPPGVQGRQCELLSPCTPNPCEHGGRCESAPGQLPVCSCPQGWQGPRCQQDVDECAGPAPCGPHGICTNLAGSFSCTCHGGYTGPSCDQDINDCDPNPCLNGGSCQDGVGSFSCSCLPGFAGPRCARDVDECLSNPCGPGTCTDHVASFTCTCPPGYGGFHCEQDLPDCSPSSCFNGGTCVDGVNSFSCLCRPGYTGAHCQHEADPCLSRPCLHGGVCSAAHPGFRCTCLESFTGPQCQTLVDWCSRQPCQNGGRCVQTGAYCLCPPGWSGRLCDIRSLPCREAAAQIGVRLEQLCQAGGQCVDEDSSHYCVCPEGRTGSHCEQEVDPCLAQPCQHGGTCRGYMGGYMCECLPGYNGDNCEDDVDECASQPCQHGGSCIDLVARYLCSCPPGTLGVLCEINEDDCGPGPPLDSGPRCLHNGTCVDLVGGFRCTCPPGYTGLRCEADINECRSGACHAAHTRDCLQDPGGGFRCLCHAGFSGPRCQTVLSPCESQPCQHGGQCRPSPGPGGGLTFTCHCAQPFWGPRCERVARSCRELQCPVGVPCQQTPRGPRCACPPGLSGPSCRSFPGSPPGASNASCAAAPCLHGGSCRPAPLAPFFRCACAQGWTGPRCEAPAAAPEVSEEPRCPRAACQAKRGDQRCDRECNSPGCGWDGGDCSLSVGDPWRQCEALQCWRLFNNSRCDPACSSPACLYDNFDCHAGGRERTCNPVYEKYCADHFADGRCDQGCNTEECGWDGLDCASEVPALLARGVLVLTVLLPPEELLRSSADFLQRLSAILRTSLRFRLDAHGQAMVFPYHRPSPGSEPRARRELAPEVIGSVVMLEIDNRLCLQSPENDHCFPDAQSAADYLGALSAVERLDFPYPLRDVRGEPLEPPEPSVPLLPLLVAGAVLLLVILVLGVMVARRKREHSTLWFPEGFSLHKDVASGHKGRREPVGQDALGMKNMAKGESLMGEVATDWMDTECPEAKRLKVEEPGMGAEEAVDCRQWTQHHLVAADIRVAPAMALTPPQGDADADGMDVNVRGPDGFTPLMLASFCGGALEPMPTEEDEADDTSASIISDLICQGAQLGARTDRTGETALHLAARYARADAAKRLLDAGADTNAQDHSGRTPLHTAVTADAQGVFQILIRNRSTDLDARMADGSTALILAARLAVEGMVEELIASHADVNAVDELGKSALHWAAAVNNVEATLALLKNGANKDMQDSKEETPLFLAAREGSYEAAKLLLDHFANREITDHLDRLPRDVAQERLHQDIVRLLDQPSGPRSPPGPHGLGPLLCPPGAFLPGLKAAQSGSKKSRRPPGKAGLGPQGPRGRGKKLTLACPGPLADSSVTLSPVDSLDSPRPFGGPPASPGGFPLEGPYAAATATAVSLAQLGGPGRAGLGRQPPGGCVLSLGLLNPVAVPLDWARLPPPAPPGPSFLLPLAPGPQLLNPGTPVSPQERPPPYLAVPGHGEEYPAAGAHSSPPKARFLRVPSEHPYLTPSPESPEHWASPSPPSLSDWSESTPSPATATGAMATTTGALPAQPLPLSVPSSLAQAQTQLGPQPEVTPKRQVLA
# Chain of Epidermal growth factor receptor (Homo sapiens) (P00533 whole entry, looked up): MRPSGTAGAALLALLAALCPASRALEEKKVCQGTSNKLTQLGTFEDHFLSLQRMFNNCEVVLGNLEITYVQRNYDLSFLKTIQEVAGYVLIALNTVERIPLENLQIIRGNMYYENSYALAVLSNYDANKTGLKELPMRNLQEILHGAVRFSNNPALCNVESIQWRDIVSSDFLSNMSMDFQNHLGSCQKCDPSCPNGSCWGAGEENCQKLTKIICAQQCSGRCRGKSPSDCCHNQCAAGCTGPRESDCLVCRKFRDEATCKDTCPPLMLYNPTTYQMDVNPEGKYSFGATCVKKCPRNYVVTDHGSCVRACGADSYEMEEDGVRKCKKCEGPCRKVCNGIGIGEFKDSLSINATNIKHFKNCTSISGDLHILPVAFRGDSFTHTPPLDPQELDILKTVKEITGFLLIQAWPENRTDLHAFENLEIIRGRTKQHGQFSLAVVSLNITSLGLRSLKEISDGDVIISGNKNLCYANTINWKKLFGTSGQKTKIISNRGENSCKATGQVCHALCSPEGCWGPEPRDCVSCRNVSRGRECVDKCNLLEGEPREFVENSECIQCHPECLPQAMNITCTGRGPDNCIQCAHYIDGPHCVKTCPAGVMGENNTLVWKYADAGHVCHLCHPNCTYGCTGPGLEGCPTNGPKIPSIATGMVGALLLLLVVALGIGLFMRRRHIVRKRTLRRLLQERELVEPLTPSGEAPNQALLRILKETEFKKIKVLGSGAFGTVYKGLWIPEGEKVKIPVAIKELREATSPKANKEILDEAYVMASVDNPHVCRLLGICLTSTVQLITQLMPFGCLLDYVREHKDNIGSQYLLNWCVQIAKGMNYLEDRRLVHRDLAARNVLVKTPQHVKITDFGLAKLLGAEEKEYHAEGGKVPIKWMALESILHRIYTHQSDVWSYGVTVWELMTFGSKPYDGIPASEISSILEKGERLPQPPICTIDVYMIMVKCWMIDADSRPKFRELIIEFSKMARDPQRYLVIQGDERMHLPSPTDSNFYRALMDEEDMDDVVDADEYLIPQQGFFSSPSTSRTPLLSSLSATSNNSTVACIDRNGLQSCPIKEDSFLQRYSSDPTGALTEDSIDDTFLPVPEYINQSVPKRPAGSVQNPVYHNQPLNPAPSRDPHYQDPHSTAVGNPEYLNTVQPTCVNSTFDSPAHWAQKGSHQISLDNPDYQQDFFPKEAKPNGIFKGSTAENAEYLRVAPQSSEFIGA
# Chain of Follistatin-related protein 3 (Homo sapiens) (O95633 whole entry, looked up): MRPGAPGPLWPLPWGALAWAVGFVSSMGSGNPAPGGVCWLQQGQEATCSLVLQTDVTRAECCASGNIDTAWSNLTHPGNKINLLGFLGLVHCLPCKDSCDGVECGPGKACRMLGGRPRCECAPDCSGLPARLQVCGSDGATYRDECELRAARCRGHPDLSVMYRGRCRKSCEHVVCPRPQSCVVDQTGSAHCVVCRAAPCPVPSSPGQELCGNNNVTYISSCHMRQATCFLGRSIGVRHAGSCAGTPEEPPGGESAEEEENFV
# Chain of Dickkopf-related protein 1 (Homo sapiens) (O94907 whole entry, looked up): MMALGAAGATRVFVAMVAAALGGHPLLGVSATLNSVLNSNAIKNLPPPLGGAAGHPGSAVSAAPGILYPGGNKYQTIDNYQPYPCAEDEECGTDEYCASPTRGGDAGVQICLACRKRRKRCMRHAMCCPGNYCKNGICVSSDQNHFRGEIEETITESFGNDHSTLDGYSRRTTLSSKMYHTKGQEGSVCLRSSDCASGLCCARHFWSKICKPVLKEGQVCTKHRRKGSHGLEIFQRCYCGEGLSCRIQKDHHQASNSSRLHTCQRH
# Chain of Fibroblast growth factor 10 (Homo sapiens) (O15520 whole entry, looked up): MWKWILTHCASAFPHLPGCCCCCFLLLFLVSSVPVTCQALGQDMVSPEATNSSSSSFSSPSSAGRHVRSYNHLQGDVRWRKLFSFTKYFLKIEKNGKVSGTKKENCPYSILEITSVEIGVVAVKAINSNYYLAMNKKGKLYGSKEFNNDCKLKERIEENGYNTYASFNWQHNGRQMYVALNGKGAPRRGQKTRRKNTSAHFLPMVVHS
# Chain of Torsin-1A-interacting protein 2 (Homo sapiens) (Q8NFQ8 whole entry, looked up): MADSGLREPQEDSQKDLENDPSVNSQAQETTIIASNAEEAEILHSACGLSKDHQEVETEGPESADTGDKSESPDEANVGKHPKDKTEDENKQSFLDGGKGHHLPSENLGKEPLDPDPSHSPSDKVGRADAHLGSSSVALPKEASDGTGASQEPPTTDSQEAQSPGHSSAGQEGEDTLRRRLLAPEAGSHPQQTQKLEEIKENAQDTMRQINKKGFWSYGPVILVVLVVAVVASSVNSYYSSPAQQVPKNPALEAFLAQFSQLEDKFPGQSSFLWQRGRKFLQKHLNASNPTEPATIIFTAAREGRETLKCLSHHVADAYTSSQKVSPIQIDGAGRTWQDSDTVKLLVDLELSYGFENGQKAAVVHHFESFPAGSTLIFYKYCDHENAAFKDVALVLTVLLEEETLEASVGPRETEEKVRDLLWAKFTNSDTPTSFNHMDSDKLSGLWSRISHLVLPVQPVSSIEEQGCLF
Structure (SMILES),composite z-score [1],z-score [2],z-score [3],z-score [4],composite z-score [5],z-score [6],composite z-score [7],composite z-score [8],composite z-score [9],composite z-score [10],composite z-score [11],composite z-score [12],composite z-score [13],z-score [14],composite z-score [15],composite z-score [16],composite z-score [17],composite z-score [18],composite z-score [19],composite z-score [20]
CCOC(=O)C1=CCN(S(=O)(=O)c2ccc(C)cc2)C1c1ccccc1 (stereo not given),1.03,-1.76 (inactive),-0.849 (inactive),0.318 (inactive),2.93,-0.4 (inactive),0.38,0.216,0.821,0.227,0.494,0.129,0.221,-0.377 (inactive),1.19,0.509,0.204,0.493,0.22,0.867
CC(C)CNC(=O)[C@@H]1c2ccccc2C(=O)N(C2CCCCC2)[C@H]1c1ccc(CO)cc1,0.933,-0.417 (inactive),-0.641 (inactive),-0.812 (inactive),3.03,3.31 (inactive),-0.137,-0.369,-0.358,-0.218,1.65,0.477,0.962,-1.25 (inactive),-0.0953,0.185,-0.602,-0.333,-0.308,0.0986
C=CCNC(=O)[C@@H]1[C@H]2C(=O)O[C@H](c3ccccc3)[C@H](c3ccccc3)N2[C@H](c2ccc(OCCO)cc2)[C@@]12C(=O)N(C(=O)OCCOC)c1ccc(C#CCCO)cc12,1.55,-0.0915 (inactive),0.269 (inactive),4.08 (inactive),1.85,2.17 (inactive),-0.0861,0.916,1.1,-0.0088,1.12,-0.0139,0.171,-1.53 (inactive),0.637,1.28,0.635,1.24,0.646,0.63
COCCOC(=O)N1C(=O)[C@@]2(c3cc(C#Cc4ccc(OC)cc4)ccc31)[C@H](C(=O)NC[C@H](O)c1ccccc1)[C@H]1C(=O)O[C@H](c3ccccc3)[C@H](c3ccccc3)N1[C@@H]2c1ccc(OCCO)cc1,1.54,1.62 (inactive),1.74 (inactive),7.18 (inactive),2.87,1.38 (inactive),-0.0412,1.32,1.04,-0.0532,1.02,-0.0284,0.236,-1.31 (inactive),1.36,1.3,0.384,0.863,0.324,0.269
CCOC(=O)C1=CC[C@@H](c2ccccc2)N(S(=O)(=O)c2ccc(C)cc2)[C@H]1c1cccc(OC)c1,1.06,0.498 (inactive),1.52 (inactive),2.05 (inactive),2.19,-0.439 (inactive),0.116,-0.266,0.618,-0.0407,0.389,0.708,0.244,-0.937 (inactive),0.425,0.897,0.197,0.549,0.135,0.949
COCCOC(=O)N1C(=O)[C@@]2(c3cc(C#CCNC(N)=O)ccc31)[C@H](c1ccc(OCCO)cc1)N1[C@H](c3ccccc3)[C@H](c3ccccc3)OC(=O)[C@H]1[C@@H]2C(=O)NC[C@H](O)c1ccccc1,1.57,2.3 (inactive),3.07 (inactive),4.91 (inactive),2.44,0.925 (inactive),0.19,1.1,1.06,0.0671,1.4,0.26,0.788,0.38 (inactive),0.945,0.469,0.711,1.29,0.583,1.43
NC(=O)[C@H]1[C@@H]2C(=O)O[C@@H](c3ccccc3)[C@@H](c3ccccc3)N2[C@@H](c2ccc(O)cc2)[C@]12C(=O)Nc1ccccc12,-0.472,0.446 (inactive),-0.732 (inactive),0.659 (inactive),2.99,0.13 (inactive),-0.139,-1.18,-1.03,-0.356,0.845,-0.352,0.561,-0.0764 (inactive),-1.07,-1.69,-1.15,-1.51,-1.34,-1.11
C=CCNC(=O)[C@@H]1[C@H]2C(=O)O[C@H](c3ccccc3)[C@H](c3ccccc3)N2[C@H](c2ccc(O)cc2)[C@@]12C(=O)Nc1ccc(C#CCC(C(=O)OC)C(=O)OC)cc12,1.55,1.66 (inactive),0.918 (inactive),1.12 (inactive),2.32,-0.311 (inactive),0.0539,0.482,0.387,-0.187,0.445,0.0989,0.181,0.246 (inactive),0.242,0.958,-0.0617,0.544,0.317,0.595
COCC(=C=CC[C@@H](O)c1cccc(OCCO)c1)CCO,0.783,0.0995 (inactive),0.114 (inactive),-0.0032 (inactive),0.939,0.0464 (inactive),-0.171,0.225,0.669,0.102,1.03,0.0771,0.268,0.317 (inactive),0.984,0.162,-0.846,0.167,-0.111,0.598
[N-]=[N+]=NCc1ccccc1C[C@@]1(C(=O)N2CCCCC2)N=C(c2ccc(OCCCO)cc2)O[C@@H]1c1ccccc1CN=[N+]=[N-],1.28,-0.364 (inactive),0.78 (inactive),25.9 (active),2.46,0.76 (inactive),0.154,-0.147,0.278,-0.0833,0.649,0.453,1.07,-0.4 (inactive),0.375,0.962,-0.0197,-0.0105,0.287,0.964
